In PubChem BioAssay:
Active and inactive are the calls of the source. Unless noted, no rule for the calls is given here.

Assays:
[1] = A549 cell viability effects, profiling panel, calcein-AM fluorescence, 48 h, basal (AID 1162); details: higher = more signal; also: test concentration not given here
[2] = adipocyte viability effects, profiling panel, cell-based, 3T3-L1 adipocytes, calcein-AM fluorescence, 48 h, basal (AID 1163); details: 3T3-L1 adipocytes viability, higher = more signal; also: test concentration not given here
[3] = HepG2 cell viability effects, profiling panel, calcein-AM fluorescence, 48 h, basal (AID 1164); details: higher = more signal; also: test concentration not given here
[4] = MM1S cell viability effects, profiling panel, calcein-AM fluorescence, 48 h, basal (AID 1165); details: higher = more signal;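 also: viability of MM1S multiple myeloma cells under basal unstimulated conditions; test concentration not given here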
[5] = basal RPMI8226 viability, no added stimulus, profiling panel, cell-based, calcein-AM fluorescence, 48 h, PK04 Diversity Set (AID 1166); details: RPMI8226 myeloma viability, higher = more signal;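 also: cells grown under basal conditions without added stimulus; test concentration not given here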
[6] = basal HepG2 mitochondrial membrane potential changes, profiling panel, cell-based, JC-1 fluorescence, 24 h, 100 nL compound (AID 1167); details: higher = more signal; also: test concentration not given here
[7] = basal 3T3-L1 adipocyte mitochondrial potential changes, profiling panel, cell-based, JC-1 fluorescence, 3T3-L1 adipocytes, 24 h, 100 nL compound (AID 1168); details: JC-1 mitochondrial fluorescence, higher = more signal, called active from +8 up or from −8 down; also: test concentration not given here
[8] = basal RPMI8226 mitochondrial membrane potential changes, profiling panel, cell-based, JC-1 fluorescence, 24 h, 100 nL compound (AID 1169); details: RPMI8226 myeloma, JC-1 mitochondrial potential fluorescence, higher = more signal; also: test concentration not given here
[9] = basal MM1S mitochondrial membrane potential changes, profiling panel, cell-based, JC-1 fluorescence, 24 h, 100 nL compound (AID 1170); details: higher = more signal; also: test concentration not given here
[10] = A549 lung cancer cell viability effects, profiling panel, resazurin fluorescence, 24 h, PK04 Diversity Set (AID 1171); details: higher = more signal, called active from +8 up or from −8 down; also: test concentration not given here
[11] = HepG2 liver cancer cell viability effects, profiling panel, resazurin fluorescence, 24 h, PK04 Diversity Set (AID 1172); details: higher = more signal; also: test concentration not given here
[12] = basal S. cerevisiae growth modulation, no modifier, primary screen, OD600, strain BY4716, 24 h, basal condition (AID 1173); details: OD600, 24 h, higher = more signal, called active from +8 up or from −8 down
[13] = MM1S myeloma cell viability, profiling panel, resazurin fluorescence, basal, 24 h, PK04 Diversity Set (AID 1174); details: higher = more signal, called active from +8 up or from −8 down;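 also: MM1S multiple myeloma cell line; test concentration not given here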
[14] = target: Dihydroorotate dehydrogenase (quinone), mitochondrial (Plasmodium falciparum (isolate 3D7)) (UniProt Q08210); assay: PfDHODH enzyme inhibitors, primary screen, biochemical, C-terminal His tag, absorbance 600 nm (AID 1175); details: DCIP absorbance 600 nm, higher = more signal, called active from +8 up or from −8 down;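 also: recombinant parasite enzyme with a five histidine tag at its C terminus; test concentration not given here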
Dihydroorotate dehydrogenase (quinone), mitochondrial (Plasmodium falciparum (isolate 3D7)), sequence (Q08210 whole entry, looked up): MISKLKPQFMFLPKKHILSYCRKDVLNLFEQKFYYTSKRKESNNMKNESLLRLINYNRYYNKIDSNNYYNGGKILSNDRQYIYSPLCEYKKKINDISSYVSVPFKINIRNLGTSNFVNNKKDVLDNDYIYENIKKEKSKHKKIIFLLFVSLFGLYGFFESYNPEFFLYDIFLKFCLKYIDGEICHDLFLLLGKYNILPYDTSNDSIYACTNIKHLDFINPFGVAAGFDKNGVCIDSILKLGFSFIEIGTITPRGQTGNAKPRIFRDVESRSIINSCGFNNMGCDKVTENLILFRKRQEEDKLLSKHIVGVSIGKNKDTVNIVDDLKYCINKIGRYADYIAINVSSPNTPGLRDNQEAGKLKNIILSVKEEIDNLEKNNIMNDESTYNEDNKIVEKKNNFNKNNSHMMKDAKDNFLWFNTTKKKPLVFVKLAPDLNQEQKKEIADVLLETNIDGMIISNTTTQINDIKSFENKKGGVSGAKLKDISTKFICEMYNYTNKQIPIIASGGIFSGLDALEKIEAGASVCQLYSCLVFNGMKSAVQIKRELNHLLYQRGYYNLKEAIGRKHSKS

[15] = P. aeruginosa biofilm formation inhibitors, primary screen, strain PAO1, LB-PBS medium, absorbance 600 nm (AID 1176); also: test concentration not given here; details: P. aeruginosa PAO1 growth/biofilm, A600, 12 h; higher = more signal
[16] = S. cerevisiae RM11-1a growth modifiers, primary screen, strain RM11-1a, OD600, basal, 24 h (AID 1177); details: OD600, 24 h, higher = more signal, called active from +8 up or from −8 down;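 also: cultures grown under basal conditions with no added stressor; test concentration not given here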
[17] = E. coli acrAB mutant growth effects, primary screen, E. coli filamentation inducers, strain DRC39, OD650, 24 h (AID 1178); details: higher = more signal, called active from +8 up or from −8 down;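 also: growth measured as culture turbidity by optical density at 650 nm; test concentration not given here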
[18] = E. coli acrAB mutant growth effects, primary screen, E. coli filamentation inducers, strain DRC39, OD650, 48 h (AID 1179);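 also: screen aims at cell division blockers that make cells filament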; details: E. coli DRC39 delta-acrAB growth, higher = more signal, called active from +8 up or from −8 down
[19] = RPMI8226 myeloma cell viability, profiling panel, resazurin fluorescence, basal, 24 h, PK04 Diversity Set (AID 1180); details: higher = more signal;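 also: RPMI8826 multiple myeloma cell line at 5000 cells per well; test concentration not given here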
[20] = target: E3 ubiquitin-protein ligase XIAP (Homo sapiens) (UniProt P98170); assay: XIAP binders, primary screen, biophysical, small-molecule microarray, fluorescence 635 nm (AID 1181); details: small-molecule microarray binding, higher = more signal;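 also: score merges 667 nm emission and signal to noise over triplicate slides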
E3 ubiquitin-protein ligase XIAP (Homo sapiens), sequence (P98170 whole entry, looked up): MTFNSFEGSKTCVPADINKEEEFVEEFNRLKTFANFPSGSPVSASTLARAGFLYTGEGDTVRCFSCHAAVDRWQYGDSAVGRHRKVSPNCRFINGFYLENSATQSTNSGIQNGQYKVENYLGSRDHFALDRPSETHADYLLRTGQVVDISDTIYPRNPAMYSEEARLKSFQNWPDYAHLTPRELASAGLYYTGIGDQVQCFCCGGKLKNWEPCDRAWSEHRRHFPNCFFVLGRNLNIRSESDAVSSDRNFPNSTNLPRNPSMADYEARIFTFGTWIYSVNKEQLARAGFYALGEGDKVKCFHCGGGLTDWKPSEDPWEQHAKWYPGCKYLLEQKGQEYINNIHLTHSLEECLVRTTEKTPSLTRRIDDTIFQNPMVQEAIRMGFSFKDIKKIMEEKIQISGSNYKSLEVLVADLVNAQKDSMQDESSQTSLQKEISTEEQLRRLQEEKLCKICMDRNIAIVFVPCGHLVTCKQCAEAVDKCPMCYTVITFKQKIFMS

SMILES	z-score [1]	z-score [2]	z-score [3]	z-score [4]	z-score [5]	z-score [6]	z-score [7]	z-score [8]	z-score [9]	z-score [10]	z-score [11]	z-score [12]	z-score [13]	composite z-score [14]	z-score [15]	z-score [16]	z-score [17]	z-score [18]	z-score [19]	composite z-score [20]
CC1CC/C=C\[C@H]2OC34C=CCN(c5ccc(Cl)cc5)C(=O)[C@H]3N(C(CO)C(C)C)C(=O)[C@]4(C)C2C(=O)O1 (stereo not given in full)	0.109	-1.06	0.453	0.955	-0.105	-0.174	-0.21 (inactive)	-0.362	0.00224	-0.392 (inactive)	-0.328	-0.432 (inactive)	0.0849 (inactive)	-2.37 (inactive)	0.109 (inactive)	-0.245 (inactive)	-0.163 (inactive)	0.129 (inactive)	0.399	0.0808
COc1ccc([Si](C)(C)[C@@H]2[C@@H](CCO)O[C@]3(C(=O)N(Cc4cccc(N5C(=O)COc6ccccc65)c4)c4ccccc43)[C@H]2C)cc1	-2.03	0.574	-4.17	-2.95	-4.16	-0.527	0.351 (inactive)	-1.09	-1.7	-2.6 (inactive)	-2.07	0.967 (inactive)	-3.29 (inactive)	0.737 (inactive)	1.3 (inactive)	4.05 (inactive)	0.775 (inactive)	0.295 (inactive)	-3.26	0.0424
[N-]=[N+]=NCc1ccccc1C[C@]1(C(=O)NCCN2CCOCC2)N=C(c2ccc(OCCCO)cc2)O[C@H]1c1ccccc1	0.112	0.117	-0.493	-0.338	-1.06	0.871	0.469 (inactive)	-0.636	-0.54	1.29 (inactive)	0.383	-2 (inactive)	-0.0784 (inactive)	-0.603 (inactive)	0.193 (inactive)	-0.65 (inactive)	1.24 (inactive)	0.535 (inactive)	0.166	0.131
COc1ccc(C(=O)Nc2ccc3c(c2)[C@]2(O[C@@H](CCO)[C@H]([Si](C)(C)c4ccc(OC)cc4)[C@H]2C)C(=O)N3Cc2ccccc2)cc1	-1.34	1.39	-2.56	-2.64	-2.99	0.00933	-0.0069 (inactive)	-0.965	-0.497	-2.42 (inactive)	-1.9	-2.35 (inactive)	-7.18 (inactive)	-0.454 (inactive)	1.55 (inactive)	2.47 (inactive)	0.799 (inactive)	-0.167 (inactive)	-2.51	-0.165
CCOC(=O)C[C@H]1[C@H](OC(=O)c2cc3ccccc3oc2=O)[C@@H](NC(=O)c2ccc3ccccc3n2)c2cc(OCCCO)ccc2N1C(=O)c1ccc2ccccc2n1	0.513	1.27	0.717	-0.255	-0.719	0.082	-0.33 (inactive)	-0.115	1.17	-0.82 (inactive)	0.165	-0.535 (inactive)	0.35 (inactive)	0.315 (inactive)	-0.766 (inactive)	-0.361 (inactive)	1.72 (inactive)	0.627 (inactive)	-0.594	0.035
CC(C)CNC(=O)[C@@]1(c2ccc([N+](=O)[O-])cc2)CC(=O)N(C(C)C)[C@@H]1c1ccc(CO)cc1	0.264	-0.0455	0.0153	-1.07	0.399	0.621	-0.167 (inactive)	0.604	-0.131	0.591 (inactive)	-0.0273	-0.78 (inactive)	1.23 (inactive)	1.14 (inactive)	-0.301 (inactive)	-0.738 (inactive)	0.474 (inactive)	1.53 (inactive)	1.37	-0.13
COC(=O)[C@@]1(Cc2ccc(OC)cc2)[C@H]2c3cc(C(=O)N(C)C)n(Cc4cc(C)n(C)n4)c3C[C@H]2CN1C(=O)c1ccccc1	-0.892	0.336	-0.384	-0.407	-1.77	1.57	-0.938 (inactive)	0.534	-0.228	-1.9 (inactive)	-1.04	0.932 (inactive)	-1.82 (inactive)	-0.546 (inactive)	0.992 (inactive)	0.949 (inactive)	-1.2 (inactive)	-1.29 (inactive)	-0.936	0.0018
COC(=O)c1ccc(OC)c(/C=C\CC(CCc2ccccc2)OC(=O)c2ccncc2)c1 (stereo not given)	-0.568	0.115	-0.457	-2.19	-2.2	-1.28	-1.32 (inactive)	-0.745	0.256	2.06 (inactive)	0.263	0.0069 (inactive)	0.472 (inactive)	-3.1 (inactive)	0.0619 (inactive)	-0.0204 (inactive)	0.0514 (inactive)	-0.379 (inactive)	1.24	2.62
COC(=O)[C@]1(Cc2ccccc2CN=[N+]=[N-])N=C(c2ccc(OCCCO)cc2)O[C@@H]1c1ccccc1	-3.05	0.371	-4.37	-3.58	-3.96	-1.05	0.199 (inactive)	-1.05	-2.7	-2.91 (inactive)	-2.08	1.42 (inactive)	-4.5 (inactive)	2.51 (inactive)	0.948 (inactive)	3.06 (inactive)	0.286 (inactive)	-0.865 (inactive)	-5.26	-0.184
